Data on 93 compounds can be found in PubChem BioAssay AID492953 (The Scripps Research Institute Molecular Screening Center, 2010).

One may read the inhibition as the drop in the measured response relative to a control, in per cent.

Screen size: about 340,000 compounds; about 4,200 (1.2%) were called active. What follows is part of a selection rich in actives, with near analogues and random picks from the rest. Unmarked numbers belong to inactive results.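 How the source made its calls: active means inhibition above the mean of all tested compounds plus 3 SD (cut at about 24% in these data); inactive means the rest.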

For this experiment, the target named is Platelet-activating factor acetylhydrolase IB subunit alpha2 (Homo sapiens) (UniProt P68402). Nature of the experiment: PAFAH1B2 enzyme inhibitors, primary screen, biochemical, fluorescence polarization, human (AID 492953).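 Further: 0% = enzyme with DMSO and 100% = wells lacking PAFAH1B2.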 To be noted: recombinant PAFAH1B2, FP-rhodamine activity probe, at 3.39 µM, stronger effect = higher value. Background: In fluorescence polarisation assays a small probe gives low polarisation when free and higher when bound to something large.
Chain of Platelet-activating factor acetylhydrolase IB subunit alpha2 (Homo sapiens) (P68402 whole entry, looked up): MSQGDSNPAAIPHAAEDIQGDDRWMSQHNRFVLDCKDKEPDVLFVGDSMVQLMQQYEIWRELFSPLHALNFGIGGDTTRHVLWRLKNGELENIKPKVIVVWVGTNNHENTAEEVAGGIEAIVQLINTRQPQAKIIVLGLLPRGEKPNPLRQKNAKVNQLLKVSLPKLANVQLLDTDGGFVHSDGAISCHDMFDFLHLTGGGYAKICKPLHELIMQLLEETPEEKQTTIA
Consider `O=C(O)c1cc(S(=O)(=O)N2CCCCCC2)c(Cl)cc1Cl`, for which the inhibition was 24.3% (active).
On to `Cc1ccc(NC(=O)N2CCSc3ccccc32)cc1`, for which the inhibition was 7.44%.
For the compound `O=C1/C(=C\c2ccc([N+](=O)[O-])cc2)CS(=O)(=O)C/C1=C/c1ccc([N+](=O)[O-])cc1`, the inhibition was -2.78%.
For `Oc1cc2c(cc1O)CN(C(=S)NCCc1ccc(Cl)cc1)CCC2` the value was 63.6% (active); for `COc1cccc(C(=O)Nc2nnc(S(=O)(=O)N(C)c3ccccc3)s2)c1`, -2.38%; for `Cc1c(NS(=O)(=O)c2cccc(C(=O)Nc3ccc(SC(F)F)cc3)c2)c(=O)n(-c2ccccc2)n1C`, 5.1%.
For `CCOC(=O)c1ccccc1N1C(=O)C2Sc3[nH]c(=O)sc3C(/C=C/c3ccccc3)C2C1=O` (stereo not drawn), the inhibition is 1.84%.
Take `O=C(COc1ccc(Cl)cc1)NCCC1=CCCCC1`: the inhibition was 27.5% (active).
Consider `CC1=C(C(=O)OCC2CCCCC2)C(c2ccc(F)cc2)NC(=O)N1` (stereo not drawn), for which the inhibition is 9.14%.
The result for `COCC1CCN(C(=O)C2CCC(=O)N(Cc3cccc(C(F)(F)F)c3)C2)CC1` (stereo not drawn) reads -0.17%; that for `CC(NC(=O)Nc1cccc([N+](=O)[O-])c1)c1ccc2c(c1)OCO2` (stereo not drawn), 0.41%; that for `CCOc1ccccc1N(CC(=O)NC1CCCCC1)C(=O)CCCC(=O)Nc1ccccn1`, 2.23%.
`Nc1nc(SC23CC4CC(CC(C4)C2)C3)ns1`: the inhibition was 25.4% (active).
With `O=C(Nc1ccccc1)N1CCC(C(=O)N2CCN(Cc3ccccc3)CC2)CC1`, the inhibition is 0.85%.
Take `CCCCCCCCCCCC(=O)O`: the inhibition was 30.2% (active).
For `O=C(OCC(=O)N1CCN(C(=O)c2ccco2)CC1)c1ccc(Cl)c(Cl)c1`, the inhibition is 2.92%.
Consider `CCN(Cc1ccccc1)S(=O)(=O)c1cc2c3c(c1)CCN3C(=O)CC2`, for which the inhibition was 8.31%.
Regarding `C=CCO/N=C(\C)c1c(O)c(C)c(-c2ccccc2)n(-c2ccccc2)c1=O`, the inhibition is 31.5% (active).
Consider `C/C(=N\OCC(=O)O)c1ccc(Cl)cc1`, for which the inhibition was 9.56%.
Turning to `O=C(COC(=O)Cn1[nH]c(=O)c2ccccc2c1=O)Nc1ncc(Cl)cc1Cl`, the inhibition was 2.27%.
For `COc1ccccc1N1CCN(S(=O)(=O)c2ccc3c(c2)NC(=O)CS3)CC1`, the inhibition was -1.51%.
The result for `CC(NC(=O)C1CCCN(S(=O)(=O)c2ccc(-n3cnnn3)cc2)C1)c1ccc(F)cc1` (stereo not drawn) reads 26.6% (active); that for `CC(=O)N1CCOc2ccc(S(=O)(=O)N3CCN(c4cccc(C(F)(F)F)c4)CC3)cc21`, 3.14%; that for `Clc1ccc2c(c1)C1=C(C(c3ccncc3)O2)C(c2ccc(Br)cc2)n2ncnc2N1` (stereo not drawn), 2.64%.
Regarding `O=C(NCC(c1cccs1)N1CCOCC1)c1cc(Cl)ccc1[N+](=O)[O-]` (stereo not drawn), the inhibition is 5.77%.
The result for `CSc1ccc(S(=O)(=O)N2CCC(C(=O)NCCc3ccccc3)CC2)cc1` reads 0.35%.
In the case of `Cn1cccc1C(=O)NNC(=O)COc1ccc(Br)cc1`, the inhibition is 6.31%.
As to `CC(=O)OCC(=O)C1(O)CCC2C3CC(C)C4=CC(=O)CCC4(C)C3C(O)CC21C` (stereo not drawn), the inhibition is 1.34%.
On to `CCOC(=O)c1c(NC(=O)CSc2nnc(CN3CCOCC3)n2C)sc2c1CCCC2`, for which the inhibition was -1.06%.
Consider `CC(/C=C/c1ccccc1)=N\NC(=O)C1CC1(C)c1ccccc1` (stereo not drawn), for which the inhibition was 6%.
Take `CCOC(=O)N1CCN(c2cc(C)c([N+](=O)[O-])cc2F)CC1`: the inhibition is 6.77%.
For `Cn1cc(C2OC(=O)c3ccccc32)c2ccccc21` (stereo not drawn) the value was 0.55%; for `C/C(Cn1nnc2ccccc21)=N\OC(=O)c1cc(F)c(F)cc1Cl`, 25.1% (active).
With `CCOC(=O)c1cccc(NC(=O)CCn2nnc3ccccc32)c1`, the inhibition was 1.37%.
Turning to `CCCCc1nc2cc(C(=O)NCCc3cnn(C)c3)ccc2o1`, the inhibition is -4.49%.
For the compound `COc1ccc(C(=O)NNS(=O)(=O)c2ccc(C)cc2)cc1`, the inhibition is 6.56%.
The result for `COC(=O)c1c(-c2ccc(C)cc2)csc1N` reads 2.65%; that for `Oc1oc(-c2ccccc2Br)nc1/C=N/c1ccccn1`, 1.69%.
Turning to `O=C(COc1cccc2c1CCNC2=O)NC1CCCCC1`, the inhibition was -3.94%.
Turning to `CC(C)c1nc(CNC(=O)CC2C(=O)NCCN2Cc2cccc(F)c2F)cs1` (stereo not drawn), the inhibition is 3.42%.
As for `O=C(NCCc1c[nH]c2ccc(Cl)cc12)c1ccc([N+](=O)[O-])cc1`, the inhibition is 3.76%.
For `C=CC(=O)Nc1ccc(Nc2ccnc(Nc3ccc(N4CCN(C)CC4)cc3)n2)cc1`, the inhibition is 1.32%.
For the compound `Cc1nn(-c2ccc(F)cc2)c(Cl)c1/C=C(/CCC(=O)O)c1nc2ccccc2s1`, the inhibition was 4.71%.
As to `CC[n+]1c(C)n(-c2ccccc2)c2ccc(NC(C)=O)cc21`, the inhibition was 1.05%.
For `O=C(NCCc1ccccn1)c1nc(Cn2cc([N+](=O)[O-])cn2)no1`, the inhibition was -4.12%.
Turning to `O=C(NCCc1ccc(Cl)cc1Cl)c1cc([N+](=O)[O-])c[nH]c1=O`, the inhibition was 57% (active).
Take `CC1CCN(C(=S)c2cccc([N+](=O)[O-])c2)CC1`: the inhibition was 19.4%.
Turning to `CCC(CC)COC(=O)C1=C(C)NC(=O)NC1c1ccc([N+](=O)[O-])cc1` (stereo not drawn), the inhibition was 28.2% (active).
On to `COc1ccc(CCNC(=S)N2CCN(S(=O)(=O)c3ccc(Cl)cc3)CC2)cc1`, for which the inhibition is 11.4%.
`CC(C)CC(=O)Nc1nnc(S(=O)(=O)N(C)c2ccc(Cl)cc2)s1`: the inhibition is 26.6% (active).
With `CC(=O)Nc1ccc(S(=O)(=O)Oc2ccc(Br)cc2C(=S)N2CCOCC2)cc1`, the inhibition is 0.45%.
The result for `Cc1ccc(NS(=O)(=O)c2cc3c(cc2C)NC(=O)CO3)cc1` reads 6.94%; that for `C/C=C/c1ccc(OCCCCN2CCC(C)CC2)c(OC)c1`, 2.16%.
Regarding `COC(=O)c1sccc1NS(=O)(=O)c1ccc(F)cc1F`, the inhibition was 0.87%.
Turning to `O=C(NCCc1ccccc1)c1c[nH]c2ccc(F)cc2c1=O`, the inhibition is 3.36%.
Turning to `CCCCNC(=O)N(O)C1N(/N=C/c2ccccc2O)C(=S)SC1(C)C` (stereo not drawn), the inhibition is 4.39%.
The result for `CC1C(C)N(C(=O)CCl)c2ccccc2N1C(=O)CCl` (stereo not drawn) reads 2.69%; that for `O=C(Nc1nccs1)c1cc(S(=O)(=O)N2CCOCC2)c(Cl)cc1Cl`, -6.96%.
With `Cc1ccnc(SCC(=O)Nc2cccc(S(=O)(=O)N3CCOCC3)c2)n1`, the inhibition was 1.16%.
As to `COc1ccccc1CCNC(=O)C1CCN(C(=O)/C=C/c2ccccc2)CC1`, the inhibition was 10.8%.
Take `O=C(CNCc1ccc(F)cc1)Nc1ccccc1-c1ccccc1`: the inhibition was 24.4% (active).
For the compound `COc1cccc2c1C(=O)c1c(O)c3c(c(O)c1C2=O)CC(O)(C(C)=NNC(=O)c1ccc(Cl)c(Cl)c1)CC3OC1CC(N)C(O)C(C)O1` (stereo not drawn), the inhibition is 52.5% (active).
With `CN(C)S(=O)(=O)c1cccc(C(=O)OCC(=O)N2CCCC2=O)c1`, the inhibition was 0.79%.
On to `Cc1ccccc1NC(=O)N1CCCC1C(=O)NCc1ccccc1` (stereo not drawn), for which the inhibition is 3.76%.
As to `Nc1ccn(C2CC(O)C(CO)O2)c(=O)n1` (stereo not drawn), the inhibition was 4.72%.
As to `O=S1(=O)CCO[C@H]2Cc3ccccc3[C@H]2N1Cc1ccccc1`, the inhibition is 27.8% (active).
For `O=S1(=O)CCOC[C@H](Cc2ccccc2)N1Cc1ccccc1Br` the value was 4.8%.
For `O=C1CN(C(=O)COC(=O)C2CC(=O)N(Cc3ccco3)C2)c2ccccc2N1` (stereo not drawn), the inhibition is -0.96%.
With `COc1ccc(CNC(=O)c2cc(=O)c3c(C)cc(C)cc3o2)cc1`, the inhibition is -0.18%.
`CC1(C)Cc2ccccc2-c2[nH]c(=S)[nH]c(=O)c21`: the inhibition was 26.1% (active).
Turning to `CCc1nn(CC(=O)N2CCN(c3cc(C)ccc3C)CC2)c(=O)c2cc3occc3n12`, the inhibition is 2.35%.
The result for `CN1CCN(C(=O)CCc2ncc(C(F)(F)F)cc2Cl)CC1` reads -0.83%; that for `O=C(CSc1nc(C2CC2)nc2ccccc12)Nc1ccc2c(c1)OCCO2`, 38% (active).
For `Cc1nn(-c2ccccc2)c(C)c1/C=N/NC(=O)CSc1nc2ccccc2c(=O)n1-c1ccccc1`, the inhibition is 2.37%.
Turning to `O=C(Cc1ccccc1)Nc1cccc(NC(=O)c2ccccc2)c1`, the inhibition was 3.28%.
Turning to `CCOC(=O)c1c(NC(=O)CSc2cn(CC)c3ccccc23)sc2c1CCC2`, the inhibition is -2.98%.
With `O=C(O)CCn1cc(/C=C/C(=O)c2ccc(Cl)cc2)c(-c2cccc(Br)c2)n1`, the inhibition was 51.4% (active).
For the compound `COc1ccc(S(=O)(=O)N2CCOC2CNC(=O)C(=O)NCc2ccncc2)cc1C` (stereo not drawn), the inhibition was 1.87%.
For `COc1cc(Cl)c(C)cc1NC(=O)COC(=O)c1cc(SC)ccc1Cl` the value was -3.93%; for `CC1CCN(S(=O)(=O)c2ccc(S(=O)(=O)NCc3ccco3)cc2)CC1`, 29.6% (active).
Regarding `CN1C(c2ccc(F)cc2)=CS/C1=C(/C#N)c1nnc2n1-c1ccccc1SC2`, the inhibition was 2.85%.
The result for `CCCC1OC23CCCCC2C(C#N)(C#N)C1(C#N)C(=N)O3` (stereo not drawn) reads 29.1% (active); that for `CN(CC(=O)Nc1ccc(Cl)cc1)C(=O)c1ccc(COc2ccccc2)cc1`, 7.71%.
For `COc1ccccc1C(=O)Nc1ccnn1C1CCN(Cc2cnn(C)c2)CC1` the value was 4.33%; for `CC1CCCCC1NC(=O)COc1ccc(C#N)cc1` (stereo not drawn), 2.44%.
`Cc1cnc(NC(=O)CSc2nnc(-c3ccccc3)n2Cc2ccccc2)s1`: the inhibition was 7.97%.
The result for `CCCNC(=O)NC(=O)COC(=O)CC(NC(N)=O)c1ccc(Cl)cc1` (stereo not drawn) reads 2.08%.
With `COc1ccc(/C=N/N(C)C2=NS(=O)(=O)c3ccccc32)cc1OC`, the inhibition was 12%.
`O=C(NC(=O)c1ccc(Cl)c(Cl)c1)OC1CCS(=O)(=O)C1` (stereo not drawn): the inhibition is -3.52%.
For `CCC(=O)Nc1nnc(S(=O)(=O)N(CC(C)C)c2ccccc2)s1` the value was 17.8%.
In the case of `Cc1c(C(=O)OCC(=O)N(CCC#N)c2ccccc2)oc2c1ccc1ccccc12`, the inhibition is -1.31%.
As for `CCN(CC)CCCC(C)n1c2nc(=O)[nH]c(=O)c-2nc2cc(Cl)ccc21` (stereo not drawn), the inhibition was 26% (active).
Take `COc1ccc(CCn2nnnc2C(c2ccccc2)N2CCN(C)CC2)cc1OC` (stereo not drawn): the inhibition was 2.25%.
